MCF10A rereplic = inducers of DNA re-replication in MCF 10A breast cells; MCF 10A DNA re-replication, Hoechst nuclear intensity, 48 h; 350,000 compounds, 2.9% hits; AID 624296; Potency, µM (top dose mostly 46.1 µM), for inactives: at the highest dose activity, positive = re-replication, hits mostly activators; note: % of control where 0% means no effect; nearly all actives have a fitted effect of over 50% in size
HT1080 IDH1KD tx = toxicity to HT-1080 IDH1 knockdown cells (counter line). 360,000 compounds, 2% hits. Potency, µM (top dose mostly 46.1 µM), for the others: at the top dose activity, negative = toxicity, most hits filed as cytotoxic. HT-1080 IDH1 knockdown viability, ATP luminescence, 48 h. AID 686971;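 note: 0% = DMSO wells and -100% = cell-free medium wells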
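Assay cells: HT-1080 with IDH1 knockdown, 750 per well, RPMI/5% FBS. Exposure: 48 h at 37 °C following 2 h pre-incubation. Read: CellTiter-Glo luminescence; fitted concentration-response, curve class assigned.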
KB-V1 MDR tox = KB-V1 MDR subline cytotoxicity; KB-V1 MDR cells viability, CellTiter-Glo, 72 h; Potency, µM (top dose mostly 46.1 µM), usual class: cytotoxic; 400,000 compounds, 3.4% hits; AID 1347076; note: % is set by controls: 0 for no effect and ±100 for the full control effect; nearly all actives have a fitted effect of over 60% in size
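Cells of the MDR subline KB-V1 are plated, dosed with compound at multiple concentrations, and incubated 72 h at 37 degrees C; CellTiter-Glo is then added and luminescence read after 10 min.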
HT1080NT lethal = kills 2HG-producing HT-1080-NT fibrosarcoma cells. 360,000 compounds, 1.6% hits. HT-1080-NT fibrosarcoma viability, CellTiter-Glo ATP luminescence, 48 h. Potency, µM (doses to about 46.1 µM), for inactives: top-dose activity, negative = less viability, actives largely listed as cytotoxic;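 note: NT is the 2HG producing partner of a matched IDH1 knockdown line; 0% = DMSO-treated cells and -100% = media-only wells without cells; nearly all actives have a fitted effect of over 55% in size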
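Viability of the 2HG-overproducing fibrosarcoma line after 48 hours of compound exposure at 37 degrees C was determined by luminescence with CellTiter-Glo, and concentration-effect curves were then fitted and categorized.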
SW480 rereplic = inducers of DNA re-replication in SW480 colon cancer cells. SW480 DNA re-replication, Hoechst DNA content imaging, 48 h. Potency, µM (titrated, usually from 46.1 µM), inactives show top-dose re-replication activation, hits mostly activators. 340,000 compounds, 1.8% hits; note: % of control where 0% means no effect; nearly all actives have a fitted effect of over 55% in size
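250 cells/well; 23 nL cpd via pin tool; 48 hr, 37 C, 5% CO2; Hoechst 40 min; imager read of total nuclear intensity, ex 405/em 500-530 nm.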
KB-3-1 cytotox = KB-3-1 parental cell cytotoxicity | KB-3-1 viability, CellTiter-Glo ATP luminescence, 72 h | Potency, µM (titrated, usually from 46.1 µM), hits mostly cytotoxic | 400,000 compounds, 1.4% hits; note: % is set by controls: 0 for no effect and ±100 for the full control effect; nearly all actives have a fitted effect of over 60% in size
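Parental KB-3-1 viability, qHTS format: 72 h compound exposure, 37 °C; CellTiter-Glo; media-only wells and DMSO plates as controls; concentration-effect fits on corrected data.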
* marks the source's active call; other numbers are inactive results; i = inactive; u = inconclusive; x = no result given; [ ] = remark or other dose. This is a sample that favours compounds with a hit; in the whole collection about 8% have one here. Calls come from the whole dose curve; as a rule, active = well fitted curve in the direction sought with a large enough effect; inconclusive = small, poorly fitted or top-dose-only effect, or another doubt; inactive = no such curve, though single readings can be large; an effect the other way counts as inactive or inconclusive. Potency is the fitted concentration of half-maximal effect.

SMILES	MCF10A rereplic	HT1080 IDH1KD tx	KB-V1 MDR tox	HT1080NT lethal	SW480 rereplic	KB-3-1 cytotox
C[C@@H]1CN([C@@H](C)CO)C(=O)c2cc(NC(=O)Nc3ccc(F)cc3)ccc2O[C@@H]1CN(C)Cc1ccc(Oc2ccccc2)cc1	6.8%	16.4µM*	u	u	u	i
CC(=O)c1ccc(N2CCN(S(=O)(=O)c3ccc4c(c3)CC(C)N4C(C)=O)CC2)cc1 (stereo unspecified)	2.4%	u	8.2µM*	u	-3.1%	u
CCOc1ccc2nc(NC(=O)CSc3nc(SC)ns3)sc2c1	10.2%	5.8%	23.1µM*	11.3%	9.2%	i
CC(NC(=O)/C(C#N)=C/c1ccco1)c1ccccc1 (stereo unspecified)	-3.1%	5.7%	i	17.0%	0.7%	i
COCCNC(=O)CN(CC1CCCO1)C(=O)CCC(=O)Nc1ccccn1 (stereo unspecified)	-2.1%	12.4%	i	22.4%	-6.3%	i
CCOc1ccc(C2C3=C(CCCC3=O)OC(N)=C2[N+](=O)[O-])cc1 (stereo unspecified)	-1.7%	3.9%	i	2.0%	-6.9%	i
Cc1cc(C)n2nc(C(=O)N/N=C/c3ccc(O)cc3)nc2n1	3.1%	16.9%	i	-5.0%	1.7%	i
CCC1Sc2ccc(S(=O)(=O)N3CCN(c4ccccc4)CC3)cc2NC1=O (stereo unspecified)	20.6µM*	4.5%	i	8.8%	u	i
Cc1sc2nc(CSCC(=O)Nc3ccccc3C#N)[nH]c(=O)c2c1C	21.1%	0.9%	20.6µM*	0.5%	6.6%	i
CC(NCc1ccc(-c2ccccc2)cc1)C(O)c1ccccc1 (stereo unspecified)	25.9µM*	14.6µM*	i	u	4.11µM*	i
COc1ccc(Cn2c(=O)[nH]c3cc(C(=O)N4CCN(Cc5ccccc5)CC4)ccc3c2=O)cc1	19.9%	u	20.6µM*	-29.0%	2.4%	u
COc1cc2c(cc1OC)C(C)N(C(=O)c1sccc1C)CC2 (stereo unspecified)	1.1%	-11.7%	i	1.6%	-1.5%	i
CCN(CC)S(=O)(=O)c1cc(OC)c(Cl)cc1Cl	u	-3.6%	i	-4.4%	-6.9%	i
Cc1ccccc1Cn1c(C)c(C(=O)N(C)Cc2ccc(F)cc2)sc1=O	x	4.6%	16.4µM*	9.4%	x	u
CC(C)NC1CCC(Nc2ccnc3cc(Cl)ccc23)CC1 (stereo unspecified)	13.4%	u	i	-8.8%	u	u
O=C(Cc1ccccc1F)Nc1ccc(S(=O)(=O)N2CCCCC2)cc1	10.3%	-9.0%	i	-16.9%	u	i
COc1cccc(CNC(=O)CC2C(=O)NCCN2CCCc2ccccc2)c1 (stereo unspecified)	6.0%	-0.5%	i	-0.4%	16.7%	i
CC(C)(C)c1ccc(S(=O)(=O)NCc2ccc(C(=O)NCc3ccccn3)cc2)cc1	u	2.3%	i	-1.5%	-56.0%	u
COc1ccc(NC(=S)NC(NC(=O)c2cccc3ccccc23)C(Cl)(Cl)Cl)c([N+](=O)[O-])c1 (stereo unspecified)	3.2%	0.5%	i	-22.2%	u	i
C#CCN(C[C@@H]1[C@@H](OC(=O)NCc2ccco2)[C@@H](OC(=O)NCc2ccco2)Cn2c(=O)ccc(=O)n21)S(=O)(=O)c1ccc(C)cc1	x	u	i	14.6µM*	x	16.4µM*
O=C(NCc1ccccc1)[C@]1(C(F)(F)F)C[C@H](CCc2ccccc2)CCCO1	1.84µM*	1.5%	i	0.3%	-4.3%	i
COc1cc(SC)ccc1C(=O)N1CCN(c2ccccc2OC)CC1	18.4µM*	8.2µM*	16.4µM*	9.2µM*	u	6.51µM*
CCOC(=O)C1(C(F)(F)F)N=C(C(F)(F)F)Nc2ccc(F)cc21 (stereo unspecified)	-1.9%	7.5%	u	13.0%	13µM*	i
COc1ccc(Nc2nc(N)c([N+](=O)[O-])c(NC3CCCCC3)n2)cc1	16.4µM*	u	u	16.4µM*	u	i
CCCN1CCN(CCCNC(=O)c2ccc3c(Cl)c4c(nc3c2)CCCC4)CC1	13.4%	u	i	u	-23.3%	i
SMILES	MCF10A rereplic	HT1080 IDH1KD tx	KB-V1 MDR tox	HT1080NT lethal	SW480 rereplic	KB-3-1 cytotox
COc1ccc(/C=C/C(=O)O/N=C(\N)c2cccnc2)cc1OC	9.3%	5.8%	i	10.3%	-17.7%	i
Cc1cc(N2CCN(C)CC2)nc2ccc(NC(=S)NCCCN3CCc4ccccc4C3)cc12	u	16.4µM*	i	18.4µM*	u	i
S=c1[nH]ccn1-c1cccc(Cl)c1Cl	0.7%	-0.3%	i	0.1%	-4.7%	i
Cc1ccc2oc(-c3ccc(NC(=O)c4oc5ccc(Cl)cc5c4C)cc3)nc2c1	x	x	u	x	x	i
C/C(CC(=O)Nc1ccc(OCc2ccccc2)cc1)=N\NC(=O)C(=O)Nc1ccc(C)c(Cl)c1	10.3µM*	u	i	18.4µM*	21.2%	u
O=C(NCCCN1CCCCC1)c1ccc2c(c1)sc1nc(-c3ccc(F)cc3)cn12	x	x	16.4µM*	x	x	i
COc1cc(SC)ccc1C(=O)Nc1c(C)cccc1C	3.2%	10.8%	u	4.7%	-6.6%	i
CC(C)Cn1c(N)c(C(=O)COC(=O)c2c(F)cccc2F)c(=O)n(C)c1=O	0.517µM*	-2.2%	i	1.2%	-56.1%	u
Fc1ccc(CNc2nc(-c3ccc(Cl)cc3)cc(C(F)(F)F)n2)cc1	x	x	i	x	x	u
COc1ccccc1-c1nc2ccccc2n(CC(C)C)c1=O	x	0.0%	u	1.0%	x	i
COc1cc(/C=C2\CC/C(=C\c3cc(OC)c(O)c(OC)c3)C2=O)cc(OC)c1O	u	4.11µM*	u	4.11µM*	u	16.4µM*
Cc1cc2nn(-c3cccc4ccccc34)nc2cc1N	20.6µM*	1.0%	i	4.8%	17.4%	i
COC(=O)N/N=C/c1cn(Cc2ccccc2Cl)c2ccccc12	12.1%	u	i	-19.0%	-1.3%	i
Cc1ccc(/C=N/NC(=O)CSc2nc3ccccc3n2C)s1	u	-7.7%	14.6µM*	1.1%	0.7%	i
CCOc1ccc(N2C(=O)/C(=C/c3cc(OC)c(OC)c(OC)c3)N(CC(=O)OC)C2=S)cc1	23.1µM*	-22.7%	u	-27.2%	13.9%	i
CC(=O)c1c(C(C)=O)c(C)n(-c2ccc(C)c(NC(=O)c3ccccc3Cl)c2)c1C	-6.0%	-22.1%	3.66µM*	0.0%	7.8%	i
O=C(Nc1ccc(Cl)cc1)N[C@@H]1c2c(ccc3ccccc23)OC[C@@H]1CO	6.6%	u	u	-10.5%	7.4%	u
O=C(NCc1cc(C(F)(F)F)cc(C(F)(F)F)c1)C1CC(c2ccc(C(F)(F)F)cc2)=NO1 (stereo unspecified)	6.2%	4.0%	i	0.7%	-29.6%[9.22 µM]	i

Bioassay records deposited in PubChem BioAssay by National Center for Advancing Translational Sciences (NCATS).
